An excerpt weighted towards active compounds, which were near 3% of everything screened.
Sm TGR inh = qHTS Assay for the Inhibitors of Schistosoma Mansoni Peroxiredoxins | Schistosoma mansoni thioredoxin glutathione reductase (TGR), Q962Y6 | purified TGR, DTNB reduction, TNB absorbance 405 nm | Potency, µM (highest dose often 114 µM), inactives show at the top dose activity change, negative = inhibition, most hits filed as inhibitors | 360,000 tested, 3% active; active means well fitted inhibition curve with a large enough effect; further: on the % scale 0 is the no-effect control and ±100 the full control effect; nearly all actives have a fitted effect of over 60% in size
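Kinetic colorimetric format: TGR-catalysed, NADPH-driven DTNB reduction monitored via TNB absorbance. Enzyme dispensed at 20 nM; compound exposure 15 min at room temperature before reaction start.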
SARS PLP yeast = qHTS of Yeast-based Assay for SARS-CoV PLP | S. cerevisiae expressing SARS-CoV PLpro, growth rescue | Potency, µM (highest dose often 32.9 µM), for inactives: at the highest dose activity, positive = growth rescue, actives largely listed as activators | 330,000 tested, 0.19% active; calls by dose curve; further: 0% is about no effect; nearly all actives have a fitted effect of over 55% in size
* hit, by the source's call; ? = inconclusive; . = no result given. Potency means the concentration at half of the fitted maximal effect.

SMILES | Sm TGR inh | SARS PLP yeast
Cc1cccc(NC(=O)Cn2nc(N3CCN(c4ccccc4)CC3)ccc2=O)c1C | 20.9% | .
Cc1cc2c(cc1S(=O)(=O)N(C)CC(=O)Nc1ccc(C#N)cc1)OCC(=O)N2 | 4.8% | .
CCOC(=O)C1CCN(C(=O)CCS(=O)(=O)c2ccc3c(c2)CC(C)N3C(=O)CC)CC1 (stereo not drawn) | ? | -1.1%
COc1cccc(Nc2nc(N)nc(CCl)n2)c1 | 20µM* | -0.6%
Cc1c([N+](=O)[O-])c(C(=O)Sc2ccc(Br)cc2)nn1C | 0.501µM* | -5.6%
CCCn1c(CCC(=O)O)ccc1-c1ccc(OC)cc1 | 39.8µM* | .
